Reference: PubChem BioAssay AID1347048 (National Center for Advancing Translational Sciences (NCATS), 2019)
The whole screen tested about 76,000 compounds, of which about 1,200 (1.6%) were called active. Another 4% or so got no clear call; they are omitted. The call rests on the fitted dose curve. Shown is part of a subset that was picked to be rich in actives. Entries that show only a call come without a potency.
Further: nearly all actives have a fitted effect of over 60% in size.
Potency means the concentration at half of the fitted maximal effect.

The molecules below were run against Atrial natriuretic peptide receptor 1 (Homo sapiens) (UniProt P16066) (assay: Natriuretic polypeptide receptor (hNpr1) antagonism - Primary qHTS). Settings: HEK293 hNpr1 GloSensor cGMP, ANP-stimulated luminescence; series mostly up to 46.3 µM.
Atrial natriuretic peptide receptor 1 (Homo sapiens), sequence (P16066 whole entry, looked up): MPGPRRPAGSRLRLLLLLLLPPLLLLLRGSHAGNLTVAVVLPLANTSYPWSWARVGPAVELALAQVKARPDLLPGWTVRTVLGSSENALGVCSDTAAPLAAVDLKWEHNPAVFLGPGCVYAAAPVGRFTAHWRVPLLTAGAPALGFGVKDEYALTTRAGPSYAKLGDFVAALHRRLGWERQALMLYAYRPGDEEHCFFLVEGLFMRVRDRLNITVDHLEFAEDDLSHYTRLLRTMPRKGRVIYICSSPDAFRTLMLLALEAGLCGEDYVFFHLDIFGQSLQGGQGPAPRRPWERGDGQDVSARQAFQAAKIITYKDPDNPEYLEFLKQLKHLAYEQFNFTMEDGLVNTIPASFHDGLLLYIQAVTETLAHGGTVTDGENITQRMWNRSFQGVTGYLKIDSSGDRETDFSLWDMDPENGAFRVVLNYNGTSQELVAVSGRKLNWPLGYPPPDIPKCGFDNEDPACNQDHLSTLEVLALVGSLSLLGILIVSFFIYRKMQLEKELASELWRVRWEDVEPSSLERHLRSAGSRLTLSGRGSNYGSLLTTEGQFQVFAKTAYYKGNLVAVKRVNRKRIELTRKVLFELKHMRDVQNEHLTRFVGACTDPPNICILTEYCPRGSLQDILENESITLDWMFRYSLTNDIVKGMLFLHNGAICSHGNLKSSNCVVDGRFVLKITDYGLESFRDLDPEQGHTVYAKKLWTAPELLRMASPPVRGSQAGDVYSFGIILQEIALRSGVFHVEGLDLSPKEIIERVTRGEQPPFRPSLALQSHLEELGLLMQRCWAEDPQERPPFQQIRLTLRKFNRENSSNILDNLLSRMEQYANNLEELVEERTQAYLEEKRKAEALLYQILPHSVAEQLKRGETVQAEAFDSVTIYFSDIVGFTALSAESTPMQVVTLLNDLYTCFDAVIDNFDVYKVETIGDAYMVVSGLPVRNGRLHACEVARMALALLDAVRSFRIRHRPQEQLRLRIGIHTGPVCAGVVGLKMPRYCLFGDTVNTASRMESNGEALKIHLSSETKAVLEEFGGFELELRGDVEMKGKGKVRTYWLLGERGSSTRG
Outline: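 Compound pre-incubated 30 min at room temperature on GloSensor-loaded HEK293 cells stably carrying hNpr1 and the pGS-40F cGMP biosensor. Stimulation uses hNppA at 0.1 nM final; luminescence is taken at baseline and 20 min post-agonist.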
`O=C(Cc1cccnc1)N1CCCC(c2nc(CCOCC3CCCC3)no2)C1` (stereo not drawn) was tested, and the Potency was “inactive”. For `O=C(NC1CCCCC1)N1CCCCCC1c1nc(-c2cccnc2)no1` (stereo not drawn), the Potency was “inactive”. In the case of `CCOc1ccccc1C(=O)NCc1nnc2cc(-c3nc(C)no3)ccn12`, the Potency is reported as “inactive”. `O=C(NC(C(=O)N1CCCCC1)C1CCN(C(=O)c2ccc(Cl)cc2)CC1)c1ccccc1` (stereo not drawn) was tested, and the Potency was “inactive”. In the case of `COc1ccc(-c2noc([C@@H]3CCCN3C(=O)CCc3ccccc3)n2)cc1`, the Potency is reported as “inactive”. With `CC(C)CNC(=O)CC(c1ccc(F)cc1F)c1c[nH]c2ccccc12` (stereo not drawn) the Potency was “inactive”. For `CN(C)c1ccc2ncc(Nc3ccccc3F)n2n1`, the Potency was “inactive”. For `Cc1nn(-c2ccc(C(C)C)cc2)c(C)c1[C@@H]1C=C[C@@H](NC(=S)NCC(C)C)C1`, the Potency was 28.2 µM (active). In the case of `CC(C)CN[C@H]1[C@H](O)[C@H](O)C[C@@H]1c1ccc(N2CCOCC2)nc1`, the Potency is reported as “inactive”. With `COc1ccc(OCC2(C)COc3ccc(C(=O)Nc4cccnc4)cc3N2)cc1` (stereo not drawn) the Potency was 25.1 µM (active). `COc1ccc2nc([C@H]3CCN(Cc4ccc(NC(C)=O)cc4)C3)[nH]c2c1` was tested, and the Potency was “inactive”. For `O=C(c1ccoc1)N1CC(Oc2ccc(-c3nc(-c4ccccc4)no3)cc2)C1`, the Potency was “inactive”. In the case of `COc1ccc(-c2noc(CC3CCN(C(=O)CC4CCCCC4)CC3)n2)cc1`, the Potency is reported as 6.31 µM (active). For `O=C(c1cccc(F)c1)N1CCOC[C@H](Oc2ccc(C(F)(F)F)cc2)C1`, the Potency was 28.2 µM (active). For `CCc1nc(-c2c3n(c(=O)n(CCc4ccc(OC)cc4)c2=O)CCCC3)no1`, the Potency was “inactive”. For `CC1(COCC2CC2)COc2ccc(C(=O)NCc3cccnc3)cc2N1` (stereo not drawn), the Potency was “inactive”. In the case of `Cc1ccc(CC(=O)N2CCC(Cc3nc(-c4cnccn4)no3)CC2)cc1`, the Potency is reported as “inactive”. With `Cc1cccc(-n2nc(-c3c(C)nc4scc(CC(=O)NC(C)C(C)C)n4c3=O)cc2C)c1` (stereo not drawn) the Potency was “inactive”. `O=C(Nc1ccccc1)O[C@@H]1CO[C@H]2[C@@H]1OC[C@@H]2NS(=O)(=O)c1cccc2cccnc12` was tested, and the Potency was “inactive”. In the case of `Cc1ccnc(N2CCC(c3nnc(-c4ccc(F)cc4)o3)CC2)n1`, the Potency is reported as “inactive”. For `COc1ccc(C)cc1NC(=O)Nc1cccc(-c2ccc(N3CCCCC3)nn2)c1`, the Potency was 10 µM (active). `O=C(NCCOc1ccccc1)c1nc2c(o1)CCN(CC1CCCCC1)CC2` was tested, and the Potency was “inactive”. For `COc1ccc(CN2CCN(c3noc(C(C)C)n3)CC2CCO)cc1C` (stereo not drawn), the Potency was “inactive”. In the case of `COc1ccc(CNC(=O)N2CCC3(CC2)CC(N(C(C)=O)C2CC2)CCO3)cc1` (stereo not drawn), the Potency is reported as “inactive”. With `CN(C)c1cc(N2C[C@@H](CN3CCOCC3)C[C@H](CO)C2)ncn1` the Potency was “inactive”. With `CN(C)c1cccc(-c2cn(C)c(=O)n3cc(COc4ccc(Cl)cc4)nc23)c1` the Potency was “inactive”. In the case of `COc1ccc2nc3n(c2c1)[C@@H](CNC1CCCCC1)COC3`, the Potency is reported as “inactive”. For `COc1ccc(-c2noc(CC3CCN(C(=O)Cc4ccccc4)CC3)n2)cc1`, the Potency was 11.2 µM (active). In the case of `Cc1ccc(OCc2nc(C3CCN(C(=O)c4c5c(nc6ccccc46)CCCC5)CC3)no2)cc1`, the Potency is reported as “inactive”. With `COc1ccc(CN2C(=O)CO[C@H]3CN(Cc4cccnc4)C[C@H]32)cc1` the Potency was “inactive”. `COc1ccc(-c2cc(CC3(NCc4cccc(OC)c4)COC3)no2)cc1` was tested, and the Potency was “inactive”. `COc1ncccc1Nc1cnc2ccc(N3CCOCC3)nn12` was tested, and the Potency was “inactive”. In the case of `CC(C)CCNC(=O)CCN(CC(C)C)C(=O)c1ccoc1`, the Potency is reported as “inactive”. With `Cc1ccccc1-n1nc(C)c(CCC(=O)NC(C)C)c1Oc1cccc(F)c1` the Potency was “inactive”. In the case of `CCCN1C(=O)Cc2ccccc2C1C(=O)NCc1cccc(OC)c1OC` (stereo not drawn), the Potency is reported as “inactive”. With `C=C(C)CN(CC)C(=O)c1c(C)oc2c1CN(Cc1cccc(F)c1)CC2` the Potency was “inactive”. With `O=C(Nc1ccc(F)cc1)c1ccc2ccnn2c1` the Potency was “inactive”. For `COc1ccc(C(=O)Nc2cccc(-c3nnc4n3CCCC4)c2)cc1`, the Potency was “inactive”. `COc1ccc(-n2nc(C)c([C@H]3C=C[C@@H](OC(=O)Nc4cccc(F)c4)C3)c2C)cc1` was tested, and the Potency was 20 µM (active). `COc1ccc(C)cc1NC(=O)Cn1nc2n(c1=O)CCCC2` was tested, and the Potency was “inactive”. In the case of `O=C(C1CC1)N1CCC2(CC1)C(=O)NCN2Cc1ccc(Cl)cc1`, the Potency is reported as “inactive”. With `COC(=O)N1CCCc2nc(C)nc(-c3ccc(O)cc3)c2C1` the Potency was “inactive”. With `COc1ccc(C(=O)N2CCC3(CC2)NC(=O)N(c2ccc(F)cc2)N3)cc1OC` the Potency was “inactive”. In the case of `CN1CCN(C(=O)C(C)(C)Oc2nn(Cc3cccc(Cl)c3)c3ccccc23)CC1`, the Potency is reported as 15.8 µM (active). With `Cc1cc(NC(=O)c2ccc3c(c2)OCCN(CCC(F)(F)F)C3)ccc1F` the Potency was “inactive”. In the case of `CCOCCOc1cccc(C(=O)N2CCC3(CCOCC3)CC2)c1`, the Potency is reported as “inactive”. For `COc1ccc(-c2noc([C@@H]3CCCN3C(=O)Cc3ccccc3Cl)n2)cc1`, the Potency was “inactive”. With `CC1(C(=O)NCc2ccc3c(c2)OCO3)CCc2cnc(NCc3ccccc3)nc21` (stereo not drawn) the Potency was 35.5 µM (active). With `Cc1ccc(C(=O)N2CCC3(CC2)CC(=O)c2ccccc2O3)cc1` the Potency was “inactive”. With `O=C(c1ccc(Br)cc1)N1CCN(c2cc(-c3ccccc3)[nH]n2)CC1` the Potency was “inactive”. `CC1=NS(=O)(=O)N(C)C=C1C(=O)OCc1nc(-c2ccc(C)cc2)no1` was tested, and the Potency was 10 µM (active). In the case of `Cc1cnc(CC2CCN(C(=O)c3cccc4[nH]ccc34)CC2)n1CC1CC1`, the Potency is reported as “inactive”. For `COCCN1CC(CO)C2(CCN(Cc3ccc(F)c(Cl)c3)CC2)C1` (stereo not drawn), the Potency was “inactive”. With `CCCn1cnc2c1CN(S(=O)(=O)Cc1ccccc1)[C@H](C(=O)OC)C2` the Potency was “inactive”. In the case of `CCn1c2c(c(=O)n1-c1ccccc1)CCN(C(=O)COc1ccccc1)C2`, the Potency is reported as “inactive”. `CN(CCc1cn[nH]c1)c1ccc(-c2nc(-c3ccccc3F)no2)cn1` was tested, and the Potency was 8.91 µM (active). In the case of `COc1ccc(Cl)cc1-c1ccc2c(c1)C(=O)N1CCN(C(C)=O)C[C@@H]1C(=O)N2`, the Potency is reported as “inactive”. For `Cc1ccc2c(c1)nc1n2[C@@H](CNS(=O)(=O)c2ccccc2)COC1`, the Potency was 31.6 µM (active). In the case of `COc1ccc(CC(=O)N2CCC(Cc3nc(C(C)C)no3)CC2)cc1Cl`, the Potency is reported as “inactive”. `O=C(NCc1nnc2cc(-c3nc(C4CC4)no3)ccn12)c1ccc(F)cc1Cl` was tested, and the Potency was 7.08 µM (active). In the case of `Cc1cc(CNC(=O)c2ccc(-c3ccccc3Cl)o2)n(C)n1`, the Potency is reported as 11.2 µM (active). `COCCNC(=O)Cc1c[nH]c2ncc(-c3cccnc3OC)cc12` was tested, and the Potency was “inactive”. For `CN(C)c1ccc(C(=O)NCc2nnc3cc(-c4nc(C5CC5)no4)ccn23)cc1`, the Potency was “inactive”. For `COCC(=O)NC[C@H]1O[C@@H](CO)[C@@H](O)[C@H]1N1CCN(c2ccc(F)cc2)CC1`, the Potency was “inactive”. In the case of `O=C(C1CCCC1)N1CCC2(CCCCO2)CC1`, the Potency is reported as “inactive”. For `COCCNc1ncccc1-c1noc([C@@H]2CCCN2Cc2ccc3c(c2)OCO3)n1`, the Potency was “inactive”. `O=C(C1CC1)N1CCCC(c2noc(COc3ccccc3F)n2)C1` (stereo not drawn) was tested, and the Potency was “inactive”. With `COc1cccc(N2CC3(COCC2=O)CN(c2ccc(C(F)(F)F)cn2)C3)n1` the Potency was “inactive”. With `CN(C)C(=O)c1cccnc1OC1CCN(S(=O)(=O)c2ccc3c(c2)CCCC3)C1` (stereo not drawn) the Potency was “inactive”. With `O=C(Cc1ccc(F)cc1)N1CCC2(CC1)NC(=O)N(c1ccccc1)N2` the Potency was “inactive”. With `O=C(Cc1ccc(F)cc1)NC1CCN(c2cc(-c3ccc(Cl)cc3)[nH]n2)CC1` the Potency was “inactive”. `COc1cc(NC(=O)Cn2c(N3CCc4ccccc4C3)nc(C)cc2=O)cc(OC)c1` was tested, and the Potency was “inactive”. `COc1cccc(C(C(=O)O)N2CCN(c3ccccn3)CC2)c1OC` (stereo not drawn) was tested, and the Potency was “inactive”. In the case of `O=C(Nc1cccc(Cl)c1)c1cnc2c(c1)N(C(=O)CCc1ccccc1)CCC2`, the Potency is reported as “inactive”. With `COc1ccc(CN2CCc3nc(C(=O)N4CCOCC4)oc3CC2)cc1OC` the Potency was “inactive”. `O=C(C[C@@H]1CCNC[C@@H]1Cc1cc(CC2CCCCC2)on1)N1CCOCC1` was tested, and the Potency was “inactive”. In the case of `COc1ccccc1-c1[nH]nc2ncc(C(=O)N3CCN(Cc4ccccc4)CC3)nc12`, the Potency is reported as “inactive”. `CC(C)c1noc(-c2cn(C3CCN(C(=O)COc4ccccc4)C3)nn2)n1` (stereo not drawn) was tested, and the Potency was “inactive”. In the case of `O=C1c2cnc(-c3ccc(Cl)cc3)nc2OCCN1Cc1ccccc1`, the Potency is reported as 31.6 µM (active). `Cc1ccc(-c2nnc(C3CN(C(=O)CCc4ccccc4)CC34CCOCC4)o2)cc1` (stereo not drawn) was tested, and the Potency was “inactive”. `O=C(c1ccc(F)cc1Cl)N1CCC(n2cc(-c3nc(-c4ccccc4)no3)nn2)C1` (stereo not drawn) was tested, and the Potency was 3.98 µM (active). In the case of `O=C(c1ccccc1)N1CCC(C(=O)N2CCC(Cc3nc(-c4ccc(F)cc4)no3)CC2)CC1`, the Potency is reported as 11.2 µM (active). In the case of `Cc1nn2c(c1-c1ccccc1-c1ccccc1)N(CC1CC1)CCC2`, the Potency is reported as 2.82 µM (active). In the case of `Fc1ccc(-c2cnc3n[nH]c(-c4ccc5c(c4)OCO5)c3n2)cc1`, the Potency is reported as “inactive”. With `Cn1cc(-c2cc(-c3cccnc3)c3cncn3c2)cn1` the Potency was “inactive”. With `COCCOC1CCN(C(=O)c2[nH]nc3c2COc2ccccc2-3)CC1` the Potency was “inactive”. With `O=C(Nc1ccccc1)N1CCCCC1c1noc(COc2ccc(F)cc2)n1` (stereo not drawn) the Potency was “inactive”. `O=C(COc1ccc(F)cc1)NC1CCN(c2cn[nH]c(=O)c2)CC1` was tested, and the Potency was “inactive”. For `COc1cccc(CC(=O)N2CCCC(c3nc(-c4cccnc4)no3)CCNC(=O)CC2)c1` (stereo not drawn), the Potency was “inactive”. For `O=C(Nc1ccc2c(c1)CCC2)c1cc2c(s1)CN(C1CC1)C2`, the Potency was 11.2 µM (active). With `O=C(c1cccc(O)c1)N1CCNc2cnc(Nc3cccc(F)c3)nc2C1` the Potency was 22.4 µM (active). For `Cc1ccoc1C(=O)N1CCC(C2CCN(Cc3cccc(F)c3F)CC2)C1` (stereo not drawn), the Potency was “inactive”. In the case of `O=c1[nH]c(C2CCCN(Cc3ccc(-c4ccsc4)cc3)C2)nc2ccc(F)cc12` (stereo not drawn), the Potency is reported as “inactive”. In the case of `CCCN1CC(Oc2ccc(-c3noc(C4CC4)n3)cc2)C1`, the Potency is reported as “inactive”. With `COc1ccc(CC(=O)N2CCC[C@H]2c2nc(-c3ccccc3)no2)cc1` the Potency was “inactive”. In the case of `CN(Cc1ccc(CCN)cc1)Cc1cccc(-n2cccn2)c1`, the Potency is reported as “inactive”. `O=C(NCC1CC1)C1Cn2cccc2C(=O)N1Cc1cccnc1` (stereo not drawn) was tested, and the Potency was “inactive”. With `O=C(c1ccncc1)N1CCC(Cc2noc(C3CC3)n2)C1` (stereo not drawn) the Potency was “inactive”.
